Test results reported in PubChem BioAssay (NCI).
Values joined by “and” are separate entries in the source; they are usually repeats but may differ in a detail not shown here. Identical values can stand only once. Compounds without any hit were thinned out: in the full panel of roughly 79,000, 15% have a hit. A structure can be active in one record and inactive in another. Active and inactive are the calls of the source. Cut-off read from the data, not from the text of the source: active = growth inhibition above about 70%; inactive = the rest.

Experiments:
[1] = NCI Yeast Anticancer Drug Screen. Data for the rad50 strain (AID 155);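 note: 0% = growth of vehicle-only cultures of the same strain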; details: S. cerevisiae rad50 strain growth inhibition, stronger effect = higher value
Method in brief: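 Growth of the mutant yeast was measured after compound exposure and referenced to vehicle-treated cultures.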

[2] = NCI Yeast Anticancer Drug Screen. Data for the mec2-1 strain (AID 157); details: S. cerevisiae mec2-1 strain, stronger effect = higher value
Method in brief: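 Compounds were applied to mec2-1 yeast cells. Their growth was then compared with that of vehicle-treated cultures to give growth inhibition.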

[3] = NCI Yeast Anticancer Drug Screen. Data for the sgs1 mgt1 strain (AID 161);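 note: 0% = growth of cultures given vehicle only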; details: S. cerevisiae sgs1 mgt1 strain, stronger effect = higher value
Method in brief: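 Yeast cells carrying a defined DNA-repair defect were exposed to test compounds. Growth inhibition was measured relative to vehicle-treated controls.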

[4] = NCI Yeast Anticancer Drug Screen. Data for the cln2 rad14 strain (AID 165);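 note: 0% = growth equal to vehicle treated cultures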; details: S. cerevisiae cln2 rad14 strain, stronger effect = higher value
Method in brief: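 Strain: cln2 rad14 yeast, altered in cell cycle control and DNA damage repair. Read-out: growth inhibition vs vehicle.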

[5] = NCI Yeast Anticancer Drug Screen. Data for the bub3 strain (AID 167); details: S. cerevisiae bub3 mutant strain, stronger effect = higher value
Method in brief: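 Whole-cell yeast assay. The mutant strain was incubated with compounds, and growth inhibition was determined by comparison with vehicle-treated cells.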

[6] = NCI Yeast Anticancer Drug Screen. Data for the mlh1 rad18 strain (AID 175); details: S. cerevisiae mlh1 rad18 strain growth inhibition, stronger effect = higher value
Method in brief: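 A repair-deficient yeast strain is exposed to test compound, and growth is scored relative to vehicle-treated controls.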

[7] = at 5.0 µM (retest, dose inferred, filed as 0.5)
[8] = at 50.0 µM (retest, dose inferred, filed as 5.0)

Structure (SMILES)	growth inhibition [1, 7]	growth inhibition [1, 8]	growth inhibition ([1]; at 50.0 µM)	growth inhibition [2, 7]	growth inhibition [2, 8]	growth inhibition ([2]; at 50.0 µM)	growth inhibition [3, 7]	growth inhibition [3, 8]	growth inhibition ([3]; at 50.0 µM)	growth inhibition [4, 7]	growth inhibition [4, 8]	growth inhibition ([4]; at 50.0 µM)	growth inhibition [5, 7]	growth inhibition [5, 8]	growth inhibition ([5]; at 50.0 µM)	growth inhibition [6, 7]	growth inhibition [6, 8]	growth inhibition ([6]; at 50.0 µM)
CC(=O)O[C@H]1CC[C@H]2[C@@H]3CC[C@H]4CC(=O)CC[C@@H]4[C@H]3CC[C@]12C	-2% (inactive)	-19% (inactive)	11% (inactive)	-2% (inactive)	-9% (inactive)	10.8% (inactive)	-2% (inactive)	-10% (inactive)	88.6% (active)	-14% (inactive)	-6% (inactive)	1.15% (inactive)	4% (inactive)	7% (inactive)	61.5% (inactive)	-1% (inactive)	-7% (inactive)	-1.35% (inactive)
CC(Cl)CNC(C)C (stereo unspecified)	-156% (inactive)	-171% (inactive)	4.95% (inactive)	-50% (inactive)	-57% (inactive)	-9.4% (inactive)	-64% (inactive)	-67% (inactive)	3.25% (inactive)	-54% (inactive)	-67% (inactive)	24.5% (inactive)	-67% (inactive)	-80% (inactive)	-7.95% (inactive)	-137% (inactive)	-120% (inactive)	6.1% (inactive)
O=[N+]([O-])c1ccc(O)c(Cl)c1	-3% (inactive)	41% (inactive)	68.7% (inactive)	-2% (inactive)	54% (inactive)	78.9% (active)	-4% (inactive)	44% (inactive)	66% (inactive)	-12% (inactive)	57% (inactive)	52.2% (inactive)	-5% (inactive)	25% (inactive)	64.5% (inactive)	-5% (inactive)	53% (inactive)	70.8% (active)
Oc1cccc2cccnc12 (tested in a mixture with another compound)	-6% (inactive)	2% (inactive)	73.5% (active)	-5% (inactive)	-6% (inactive)	83.8% (active)	-4% (inactive)	2% (inactive)	64% (inactive)	-6% (inactive)	-10% (inactive)	-20.8% (inactive)	-5% (inactive)	-4% (inactive)	89.8% (active)	0% (inactive)	-15% (inactive)	85.5% (active)
CCN(CC)P1(=O)OC(c2ccccc2)=CCN1c1ccc(OC)cc1 (stereo unspecified)	0% (inactive)	85% (active)	97.3% (active)	-1% (inactive)	82% (active)	95.3% (active)	-24% (inactive)	95% (active)	97.8% (active)	-7% (inactive)	78% (active)	83% (active)	10% (inactive)	91% (active)	96.2% (active)	2% (inactive)	91% (active)	96.3% (active)
c1cc[c]([Pb]([c]2ccccc2)[c]2ccccc2)cc1.c1cc[c]([Pb]([c]2ccccc2)[c]2ccccc2)cc1	99% (active)	98% (active)	99% (active)	100% (active)	99% (active)	99.5% (active)	100% (active)	99% (active)	99.5% (active)	99% (active)	98% (active)	99% (active)	99% (active)	97% (active)	99.4% (active)	100% (active)	99% (active)	99.2% (active)
CCCN1CN(c2ccccc2)C2(CCN(CCCC(=O)c3ccc(F)cc3)CC2)C1=O	11% (inactive)	17% (inactive)	35.7% (inactive)	7% (inactive)	14% (inactive)	-4.4% (inactive)	-17% (inactive)	12% (inactive)	60.5% (inactive)	6% (inactive)	20% (inactive)	15.6% (inactive)	4% (inactive)	35% (inactive)	38.9% (inactive)	22% (inactive)	30% (inactive)	20.4% (inactive)
C=Cc1ccccc1 (tested in a mixture with another compound)	-1% (inactive)	2% (inactive)	16.1% (inactive) and 1.1% (inactive) and -7.7% (inactive)	-6% (inactive)	0% (inactive)	-1.35% (inactive) and 6.9% (inactive) and -3.75% (inactive)	-2% (inactive)	-1% (inactive)	-11.2% (inactive) and -6.85% (inactive) and -12.4% (inactive)	-3% (inactive)	3% (inactive)	1.25% (inactive) and -3.6% (inactive) and 2.15% (inactive)	-5% (inactive)	-4% (inactive)	23.4% (inactive) and 14.5% (inactive) and 6.1% (inactive)	-1% (inactive)	1% (inactive)	12.4% (inactive) and 31.1% (inactive) and -6.6% (inactive)
Oc1ccc(Cl)cc1Sc1cc(Cl)ccc1O	99% (active) and 98% (active) and 90% (active)	100% (active) and 99% (active)	99.3% (active) and 41% (inactive) and 99.6% (active)	98% (active) and 94% (active) and 68% (inactive)	100% (active) and 99% (active)	99.5% (active) and 99.7% (active)	96% (active) and 98% (active) and 88% (active)	99% (active) and -8% (inactive)	99.5% (active) and 99.6% (active) and 99.7% (active)	98% (active) and 94% (active)	100% (active) and 99% (active)	99% (active) and 99.3% (active) and 99.2% (active)	99% (active) and 88% (active) and 68% (inactive)	100% (active) and 99% (active)	99.3% (active) and 99.5% (active) and 99.6% (active)	99% (active) and 89% (active)	100% (active) and 99% (active)	99.3% (active) and 99.5% (active) and 99.4% (active)
NC(N)=N/N=C1\C(=O)N(c2ccc(Cl)cc2)C(=O)C1C(=O)Nc1ccc(Cl)cc1 (stereo unspecified)	1% (inactive)	-2% (inactive)	54.6% (inactive)	14% (inactive)	17% (inactive)	46.1% (inactive)	5% (inactive)	11% (inactive)	76.1% (active)	0% (inactive)	-3% (inactive)	-8.8% (inactive)	8% (inactive)	19% (inactive)	-7.75% (inactive)	2% (inactive)	-14% (inactive)	83.1% (active)
CC[CH2][Sn]([CH2]CC)([CH2]CC)[CH2]CCBr	98% (active)	99% (active)	99.5% (active)	99% (active)	100% (active)	99.7% (active)	99% (active)	100% (active)	99.6% (active)	99% (active)	98% (active)	99.3% (active)	99% (active)	99% (active)	99.7% (active)	99% (active)	99% (active)	99.5% (active)
CCC(C)N1CN(c2ccccc2)C2(CCN(CCCC3(c4ccc(F)cc4)OCCO3)CC2)C1=O (stereo unspecified)	-9% (inactive)	93% (active)	-0.8% (inactive)	-7% (inactive)	98% (active)	5.3% (inactive)	-6% (inactive)	95% (active)	34% (inactive)	-7% (inactive)	92% (active)	74.5% (active)	-2% (inactive)	94% (active)	7.55% (inactive)	-3% (inactive)	96% (active)	31% (inactive)
Cc1cccc2cc3ccccc3cc12	29% (inactive)	99% (active)	95.3% (active)	50% (inactive)	99% (active)	97% (active)	43% (inactive)	99% (active)	85.9% (active)	58% (inactive)	99% (active)	91.1% (active)	68% (inactive)	99% (active)	95.7% (active)	70% (active)	99% (active)	96.9% (active)
Clc1ccc(CCN2CCOCC2)c(Cl)c1	4% (inactive)	27% (inactive)	62.9% (inactive)	0% (inactive)	16% (inactive)	34.1% (inactive)	0% (inactive)	42% (inactive)	54.4% (inactive)	31% (inactive)	30% (inactive)	58.5% (inactive)	23% (inactive)	54% (inactive)	34.5% (inactive)	5% (inactive)	55% (inactive)	64.9% (inactive)
CC(C)C1=CC23CCC4C(C)(C(=O)O)CCCC4(C)C2CC1OO3 (stereo unspecified)	37% (inactive)	91% (active)	98.2% (active) and 98.8% (active)	10% (inactive)	94% (active)	93.1% (active) and 98.8% (active)	17% (inactive)	84% (active)	98.2% (active) and 98.9% (active)	1% (inactive)	78% (active)	97% (active) and 90.4% (active)	-3% (inactive)	80% (active)	98% (active) and 99.5% (active)	27% (inactive)	89% (active)	98.5% (active) and 95.2% (active)
CC(=O)[O][Hg][c]1ccccc1N	36% (inactive)	60% (inactive)	91.6% (active)	36% (inactive)	64% (inactive)	93.8% (active)	99% (active)	99% (active)	93.7% (active)	46% (inactive)	99% (active)	92% (active)	99% (active)	98% (active)	92.1% (active)	22% (inactive)	35% (inactive)	91.7% (active)
COC1=C(C)C(=O)C2=C(C1=O)C(CO)N1C(C#N)C3CC4C(C1C2N1CCOC41)N3C (stereo unspecified)	39% (inactive)	51% (inactive)	75.8% (active) and 75.5% (active)	9% (inactive)	52% (inactive)	85.8% (active) and 89.7% (active)	20% (inactive)	47% (inactive)	77.3% (active) and 77.7% (active)	44% (inactive)	80% (active)	85.1% (active) and 85% (active)	19% (inactive)	76% (active)	83.2% (active) and 87.9% (active)	19% (inactive)	49% (inactive)	78.7% (active) and 81% (active)
